Results from PubChem BioAssay (NCI).
About 79,000 compounds went through this panel and 15% of them were active in at least one assay; those are over-represented in the sample as a whole. Values without a mark were called inactive. Activity calls are given as the source filed them. Cut-off read from the data, not from the text of the source: active = growth inhibition above about 70%; inactive = the rest.

Columns and labels:
[1] = NCI Yeast Anticancer Drug Screen. Data for the rad50 strain (AID 155);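 note: 0% = growth of vehicle-only cultures of the same strain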; details: S. cerevisiae rad50 strain growth inhibition, stronger effect = higher value
Procedure, shortened: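 Compounds were tested on a yeast strain with an engineered DNA damage repair alteration; the reported value is growth inhibition normalised to vehicle treatment.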

[2] = NCI Yeast Anticancer Drug Screen. Data for the mec2-1 strain (AID 157); details: S. cerevisiae mec2-1 strain, stronger effect = higher value
Procedure, shortened: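 Cells of the genetically defined mec2-1 yeast strain are incubated with test compound. Inhibition of growth is calculated against vehicle-treated controls.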

[3] = NCI Yeast Anticancer Drug Screen. Data for the sgs1 mgt1 strain (AID 161);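 note: 0% = growth of cultures given vehicle only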; details: S. cerevisiae sgs1 mgt1 strain, stronger effect = higher value
Procedure, shortened: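 Genetically altered yeast, compound exposure, growth inhibition relative to vehicle.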

[4] = NCI Yeast Anticancer Drug Screen. Data for the cln2 rad14 strain (AID 165);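 note: 0% = growth equal to vehicle treated cultures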; details: S. cerevisiae cln2 rad14 strain, stronger effect = higher value
Procedure, shortened: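 The screen exposed genetically defined yeast (cln2 rad14) to test compounds and scored growth inhibition relative to vehicle-treated controls.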

[5] = NCI Yeast Anticancer Drug Screen. Data for the bub3 strain (AID 167); details: S. cerevisiae bub3 mutant strain, stronger effect = higher value
Procedure, shortened: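 Growth of a checkpoint-deficient yeast mutant is measured after compound exposure. Values represent inhibition relative to vehicle.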

[6] = NCI Yeast Anticancer Drug Screen. Data for the mlh1 rad18 strain (AID 175); details: S. cerevisiae mlh1 rad18 strain growth inhibition, stronger effect = higher value
Procedure, shortened: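 Compound-treated yeast growth, normalised to vehicle controls. Strain bears defined DNA repair mutations.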

[7] = at 5.0 µM (retest, dose inferred, filed as 0.5)
[8] = at 50.0 µM (retest, dose inferred, filed as 5.0)

With `CCOC(=O)/C(=C\c1ccc(C(=O)OC)cc1)[Se]c1ccccc1` the growth inhibition [1, 7] was 13%, the growth inhibition [1, 8] was 54% and the growth inhibition ([1]; at 50.0 µM) was 74% (active). The growth inhibition [2, 7] was 6%, the growth inhibition [2, 8] was 26% and the growth inhibition ([2]; at 50.0 µM) was 40.8%. The growth inhibition [3, 7] was -3%, the growth inhibition [3, 8] was 53% and the growth inhibition ([3]; at 50.0 µM) was 64.3%. For the same compound, the growth inhibition [4, 7] was 3%, the growth inhibition [4, 8] was 44% and the growth inhibition ([4]; at 50.0 µM) was 51.7%. The growth inhibition [5, 7] was 18%, the growth inhibition [5, 8] was 53% and the growth inhibition ([5]; at 50.0 µM) was 38.4%. It also gave a growth inhibition [6, 7] of -11%, a growth inhibition [6, 8] of 64% and a growth inhibition ([6]; at 50.0 µM) of 58.8%.
For `C[C@@H]1CCC2[C@@H](C)[C@H](O[C@H]3O[C@@H]4O[C@@]5(C)CCC6[C@H](C)CCC([C@H]3C)[C@]64OO5)O[C@@H]3O[C@@]4(C)CCC1[C@@]23OO4` (some centres not stated), the growth inhibition [1, 7] was 92% (active), the growth inhibition [1, 8] was 93% (active) and the growth inhibition ([1]; at 50.0 µM) was 90.2% (active). For the same compound, the growth inhibition [2, 7] was 95% (active), the growth inhibition [2, 8] was 94% (active) and the growth inhibition ([2]; at 50.0 µM) was 91.6% (active). The growth inhibition [3, 7] was 94% (active), the growth inhibition [3, 8] was 95% (active) and the growth inhibition ([3]; at 50.0 µM) was 92% (active). For the same compound, the growth inhibition [4, 7] was 79% (active), the growth inhibition [4, 8] was 93% (active) and the growth inhibition ([4]; at 50.0 µM) was 89.7% (active). The growth inhibition [5, 7] was 92% (active), the growth inhibition [5, 8] was 94% (active) and the growth inhibition ([5]; at 50.0 µM) was 91.2% (active). For the same compound, the growth inhibition [6, 7] was 93% (active), the growth inhibition [6, 8] was 93% (active) and the growth inhibition ([6]; at 50.0 µM) was 90.8% (active).
For `Clc1ccc2c(NCCCCN3OC3c3ccccc3)ccnc2c1` (configuration not stated), the growth inhibition [1, 7] was 30%, the growth inhibition [1, 8] was 67% and the growth inhibition ([1]; at 50.0 µM) was 58.2%. It also gave a growth inhibition [2, 7] of 22%, a growth inhibition [2, 8] of 56% and a growth inhibition ([2]; at 50.0 µM) of 48.6%. For the same compound, the growth inhibition [3, 7] was 23%, the growth inhibition [3, 8] was 57% and the growth inhibition ([3]; at 50.0 µM) was 67.5%. The growth inhibition [4, 7] was 11%, the growth inhibition [4, 8] was 32% and the growth inhibition ([4]; at 50.0 µM) was 11.3%. For the same compound, the growth inhibition [5, 7] was 24%, the growth inhibition [5, 8] was 43% and the growth inhibition ([5]; at 50.0 µM) was 34.2%. The growth inhibition [6, 7] was 30%, the growth inhibition [6, 8] was 84% (active) and the growth inhibition ([6]; at 50.0 µM) was 35.2%.
In the case of `C[C@]12CC/C(=N\OC(=O)Nc3ccccc3)C=C1CC[C@@H]1C2CC[C@@]2(C)C1CC[C@@H]2OC(=O)Nc1ccccc1` (some centres not stated), the growth inhibition [1, 7] is reported as -7%, the growth inhibition [1, 8] is reported as 71% (active) and the growth inhibition ([1]; at 50.0 µM) is reported as 47.2%. For the same compound, the growth inhibition [2, 7] was -2%, the growth inhibition [2, 8] was 71% (active) and the growth inhibition ([2]; at 50.0 µM) was 95% (active). For the same compound, the growth inhibition [3, 7] was 1%, the growth inhibition [3, 8] was 86% (active) and the growth inhibition ([3]; at 50.0 µM) was 4%. It also gave a growth inhibition [4, 7] of -5%, a growth inhibition [4, 8] of 47% and a growth inhibition ([4]; at 50.0 µM) of 31.9%. For the same compound, the growth inhibition [5, 7] was -8%, the growth inhibition [5, 8] was 65% and the growth inhibition ([5]; at 50.0 µM) was 93.1% (active). For the same compound, the growth inhibition [6, 7] was -4%, the growth inhibition [6, 8] was 87% (active) and the growth inhibition ([6]; at 50.0 µM) was 89% (active).
